From PubChem BioAssay (Tox21)
Values joined by “and” are separate entries in the source; they are usually repeats but may differ in a detail not shown here. Equal values may be shown once. Results filed as inconclusive are left out. Where a structure was tested more than once in an assay, its records may differ in their call. Active and inactive are the calls of the source. Unless noted, calls follow the shape of the dose curve; as a rule, active = well fitted curve in the direction sought with a large enough effect in the repeat runs; inconclusive = weak or mixed curves; inactive = no such curve, though single readings can be large; an effect the other way counts as inactive or inconclusive.

Experiments:
[1] = target: Luciferin 4-monooxygenase (Photinus pyralis) (UniProt P08659); assay: qHTS assay to identify small molecule inhibitors of firefly luciferase (AID 1224835); also: nearly all actives have a fitted effect of over 25% in size; also: potency is read from the fitted curve at half-maximal effect
Chain of Luciferin 4-monooxygenase (Photinus pyralis) (P08659 whole entry, looked up): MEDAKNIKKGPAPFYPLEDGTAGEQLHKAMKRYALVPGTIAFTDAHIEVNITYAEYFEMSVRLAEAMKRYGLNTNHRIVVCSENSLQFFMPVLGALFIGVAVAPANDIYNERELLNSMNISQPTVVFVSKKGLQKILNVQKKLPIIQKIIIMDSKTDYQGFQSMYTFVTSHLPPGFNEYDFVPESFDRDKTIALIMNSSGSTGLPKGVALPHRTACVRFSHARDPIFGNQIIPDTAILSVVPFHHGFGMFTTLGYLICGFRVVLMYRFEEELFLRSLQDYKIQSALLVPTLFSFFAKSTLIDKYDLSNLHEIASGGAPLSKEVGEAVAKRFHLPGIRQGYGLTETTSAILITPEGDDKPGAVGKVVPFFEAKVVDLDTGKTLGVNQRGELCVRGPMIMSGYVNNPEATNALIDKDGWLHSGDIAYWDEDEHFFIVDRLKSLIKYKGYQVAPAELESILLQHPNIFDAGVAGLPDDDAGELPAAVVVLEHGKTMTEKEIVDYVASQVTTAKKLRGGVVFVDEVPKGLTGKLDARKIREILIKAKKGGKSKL
How it was run: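 Inhibition of purified Photinus luciferase is measured by luminescence. Substrate levels (D-luciferin, ATP) sit at their KM values. Each compound is tested in a concentration series.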

[2] = qHTS assay to identify small molecule agonists of the constitutive androstane receptor (CAR) signaling pathway - cell viability counter screen (AID 1224836); also: nearly all actives have a fitted effect of over 45% in size; also: potency is read from the fitted curve at half-maximal effect
How it was run: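 HepG2-CYP2B6-hCAR, 2500 cells/well, 4 h pre-incubation; cpd 15 conc + PK11195 0.75 uM final; 23 h, 37 C/5% CO2; CellTiter-Fluor, fluorescence.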

[3] = qHTS assay to identify small molecule antagonists of the constitutive androstane receptor (CAR) signaling pathway - cell viability counter screen (AID 1224837); also: nearly all actives have a fitted effect of over 45% in size; also: potency is read from the fitted curve at half-maximal effect
How it was run: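 HepG2 cells stably carrying hCAR and CYP2B6-2.2kb reporter, stimulated with 50 nM CITCO and compounds at 15 concentrations for 23 h at 37 C. Viability measured by CellTiter-Fluor fluorescence.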

[4] = target: Nuclear receptor subfamily 1 group I member 3 (Homo sapiens) (UniProt Q14994); assay: qHTS assay to identify small molecule agonists of the constitutive androstane receptor (CAR) signaling pathway (AID 1224839); also: nearly all actives have a fitted effect of over 15% in size; also: potency is read from the fitted curve at half-maximal effect
Chain of Nuclear receptor subfamily 1 group I member 3 (Homo sapiens) (Q14994 whole entry, looked up): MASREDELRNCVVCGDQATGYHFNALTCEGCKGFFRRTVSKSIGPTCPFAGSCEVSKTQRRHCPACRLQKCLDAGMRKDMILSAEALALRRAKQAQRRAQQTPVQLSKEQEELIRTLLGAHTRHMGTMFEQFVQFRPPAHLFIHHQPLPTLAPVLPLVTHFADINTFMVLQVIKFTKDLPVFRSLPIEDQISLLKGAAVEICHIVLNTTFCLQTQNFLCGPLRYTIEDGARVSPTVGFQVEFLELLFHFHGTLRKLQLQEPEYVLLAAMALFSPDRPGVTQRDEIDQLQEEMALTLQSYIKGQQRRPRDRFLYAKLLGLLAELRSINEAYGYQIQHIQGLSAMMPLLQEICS
How it was run: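 HepG2-CYP2B6-hCAR cells, 2500/well, 4 h pre-incubation; compounds 15 conc.; PK11195 0.75 uM final; 24 h, 37 C/5% CO2; ONE-Glo luciferase read.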

[5] = qHTS assay to identify small molecule antagonists of the estrogen related receptor signaling pathway with the pleiotropic PPARgamma coactivator (PGC) from Tox21 10K library - cell viability counter screen (AID 1224840; active = well fitted cell-killing curve with a large enough effect in the repeat runs, not every such curve was filed as active; also: nearly all actives have a fitted effect of over 40% in size; also: potency is read from the fitted curve at half-maximal effect)
How it was run: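 PGC/ERR cells (2,000/well) plated 6 h, then compound-treated for 17.5 h at 37 C. Viability measured by CellTiter-Fluor fluorescence after 30 min at 37 C, multiplexed with the pathway assay.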

[6] = target: Thyrotropin receptor (Homo sapiens) (UniProt P16473); assay: qHTS assay to identify small molecule agonists of the thyroid stimulating hormone receptor (TSHR) signaling pathway (AID 1224843; calls by dose curve; also: nearly all actives have a fitted effect of over 45% in size; also: potency is read from the fitted curve at half-maximal effect)
Chain of Thyrotropin receptor (Homo sapiens) (P16473 whole entry, looked up): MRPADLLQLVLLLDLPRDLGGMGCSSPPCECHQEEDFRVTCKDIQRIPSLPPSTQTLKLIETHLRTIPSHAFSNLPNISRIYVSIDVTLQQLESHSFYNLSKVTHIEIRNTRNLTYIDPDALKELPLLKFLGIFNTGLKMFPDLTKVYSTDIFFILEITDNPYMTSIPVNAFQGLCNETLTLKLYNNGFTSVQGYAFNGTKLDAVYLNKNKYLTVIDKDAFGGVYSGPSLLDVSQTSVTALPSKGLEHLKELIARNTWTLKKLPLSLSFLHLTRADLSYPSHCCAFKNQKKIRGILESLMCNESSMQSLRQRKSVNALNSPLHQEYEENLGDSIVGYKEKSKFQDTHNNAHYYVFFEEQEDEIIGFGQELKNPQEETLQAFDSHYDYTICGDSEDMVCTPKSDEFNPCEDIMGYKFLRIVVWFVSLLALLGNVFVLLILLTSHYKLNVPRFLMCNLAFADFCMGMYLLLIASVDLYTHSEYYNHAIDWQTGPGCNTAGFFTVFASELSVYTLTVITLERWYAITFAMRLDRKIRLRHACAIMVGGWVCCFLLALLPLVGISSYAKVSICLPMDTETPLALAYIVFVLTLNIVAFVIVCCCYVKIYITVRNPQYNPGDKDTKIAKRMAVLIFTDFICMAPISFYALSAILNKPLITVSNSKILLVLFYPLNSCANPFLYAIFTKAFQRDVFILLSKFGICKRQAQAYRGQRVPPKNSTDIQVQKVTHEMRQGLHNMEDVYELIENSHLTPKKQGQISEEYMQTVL
How it was run: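 HEK293 cells stably bearing the thyrotropin receptor were plated at 800 cells/well and challenged with compound (30 min, RT). Accumulated cAMP was quantified via cAMP-d2 competing for cryptate-tagged antibody.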

[7] = qHTS assay to identify small molecule agonists of the hypoxia (HIF-1) signaling pathway - cell viability counter screen (AID 1224844; calls by dose curve; also: nearly all actives have a fitted effect of over 50% in size; also: potency is read from the fitted curve at half-maximal effect)
How it was run: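 HRE-bla ME-180 cells, 2,000/well in 0.5% dialyzed FBS medium, treated 17 h at 37C with compounds. Viability read in the same wells as the bla reporter, by CellTiter-Glo luminescence after 30 min at room temperature.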

[8] = qHTS assay to identify small molecule antagonists of the estrogen related receptor signaling pathway with the pleiotropic PPARgamma coactivator (PGC) from Tox21 10K library (AID 1224841; call rule not given here; also: actives are mostly falling curves and most rising ones were filed inactive; nearly all actives have a fitted effect of over 50% in size; also: potency is read from the fitted curve at half-maximal effect)
How it was run: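 PGC/ERR cell line, 2,000 cells/well, pre-incubated 6 hours at 37 C, then exposed to compounds for 18 hours at 37 C; luciferase read with One-Glo luminescence after 30 min at room temperature.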

[9] = qHTS assay to identify small molecule agonists of the estrogen related receptor signaling pathway with the pleiotropic PPARgamma coactivator (PGC) from Tox21 10K library (AID 1224842); also: nearly all actives have a fitted effect of over 15% in size
How it was run: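 Luminescence from One-Glo (30 min, room temperature) measured after PGC/ERR cells had 18 h at 37 C with pinned compound (23 nL in DMSO). Cells had been seeded at 2,000 per well and pre-incubated 6 h.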

[10] = target: Nuclear receptor subfamily 1 group I member 3 (Homo sapiens) (UniProt Q14994); assay: qHTS assay to identify small molecule antagonists of the constitutive androstane receptor (CAR) signaling pathway (AID 1224838); also: nearly all actives have a fitted effect of over 40% in size
How it was run: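 HepG2 cells stably carrying hCAR and a CYP2B6-2.2kb luciferase reporter, seeded 4 hrs before compound (15 concentrations). Stimulated with 50 nM CITCO for 24 hr at 37 C. ONE-Glo luminescence read after 30 min at room temperature.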

Measured: Potency

O=C(NC(=O)c1c(F)cccc1F)Nc1cc(Cl)c(OC(F)(F)C(F)F)c(Cl)c1
active: [4] 2.17 µM
inactive: [1] | [2] | [3] | [5] | [6] | [7]

Cc1cc(C)cc(OP(=O)(Oc2cc(C)cc(C)c2)Oc2cc(C)cc(C)c2)c1
inactive: [1] | [2] | [3] | [5] | [8] | [9] | [7]

C=COCCCl
inactive: [1] | [2] | [3] | [4] | [5] | [8] | [9] | [7]

Clc1ccc(C(c2ccc(Cl)cc2)C(Cl)(Cl)Cl)cc1
inactive: [1] | [2] | [3] | [5] | [9]
active: [7] 24.7 µM
17.4 µM (active) and inactive: [8]

N#CCc1ccc(Cl)cc1
inactive: [1] | [2] | [3] | [5] | [8] | [9] | [7]

COC[C@H](C)N(C(=O)CCl)c1c(C)csc1C
inactive: [1] | [2] | [3] | [5] | [8] | [9] | [7]

ClC1=C(Cl)[C@]2(Cl)[C@@H]3[C@@H](Cl)[C@@H](Cl)C[C@@H]3[C@@]1(Cl)C2(Cl)Cl
inactive: [1] | [2] | [3] | [4] | [5] | [8] | [9] | [7]

OC(c1ccc(Cl)cc1)(c1ccc(Cl)cc1)C(Cl)(Cl)Cl
inactive: [1] | [2] | [3] | [5] | [8] | [9]
active: [7] 21.9 µM

COc1ccc(N)cc1N
active: [1] 41.2 µM | [2] 63.1 µM | [3] 70.8 µM
28.2 µM (active) and inactive: [5]
inactive: [9] | [7]

ClC1=C(Cl)[C@]2(Cl)[C@H]3[C@H]([C@H]4C=C[C@H]3C4)[C@@]1(Cl)C2(Cl)Cl
active: [4] 13.7 µM
inactive: [1] | [2] | [3] | [5] | [7]

CCOCCOC(C)=O
inactive: [1] | [2] | [3] | [5] | [9] | [6] | [7]

ClC1=C(Cl)[C@]2(Cl)[C@@H]3[C@@H]4C[C@@H]([C@H]5O[C@@H]45)[C@@H]3[C@@]1(Cl)C2(Cl)Cl
inactive: [1] | [2] | [3] | [9]
active: [5] 61.1 µM | [8] 61.1 µM | [6] 1.93 µM

O=C(O)COc1nc(Cl)c(Cl)cc1Cl
inactive: [1] | [2] | [3] | [4] | [5] | [7]

ClCCN1CCOCC1
inactive: [1] | [2] | [3] | [5] | [8] | [9] | [6] | [7]

CC(=O)O[C@H]1CC[C@@]2(C)C(=CC[C@@H]3[C@@H]2CC[C@]2(C)C(=O)CC[C@@H]32)C1
inactive: [1] | [2] | [3] | [4] | [5] | [6]

c1cc[c]([Sb]([c]2ccccc2)[c]2ccccc2)cc1
inactive: [1] | [2] | [3] | [6] | [7]
active: [4] 15.4 µM

CCC(C)c1cc(C(C)(C)C)cc(-n2nc3ccccc3n2)c1O (centres undefined)
active: [7] 19 µM
inactive: [1] | [2] | [3] | [5] | [8] | [9]

Nc1ccccc1C(=O)OC/C=C/c1ccccc1
active: [1] 31.8 µM | [4] 48.7 µM
inactive: [2] | [3] | [5] | [6]

O=[N+]([O-])c1cc(C(F)(F)F)c(Cl)c([N+](=O)[O-])c1Cl
active: [1] 79.6 µM | [2] 43.3 µM | [3] 27.3 µM | [5] 48.6 µM | [7] 7.76 µM
inactive: [9]

CC(C)OS(C)(=O)=O
inactive: [1] | [2] | [3] | [4] | [5] | [7]

C[As+](C)(C)CC(=O)[O-]
inactive: [1] | [2] | [3] | [4] | [5] | [9] | [7]

CN(CCCC(=O)c1cccnc1)N=O
inactive: [1] | [2] | [3] | [4] | [5] | [7]

CC(=[OH+])/C=C(/C)[O-].CC(=[OH+])/C=C(\C)[O-].CC(=[OH+])/C=C(\C)[O-].[Al]
active: [1] 71 µM
inactive: [2] | [3] | [5] | [7]

CC(C)(C)C(O)/C(=C\c1ccc(Cl)cc1Cl)n1cncn1 (centres undefined)
inactive: [1] | [10] | [9] | [7]
active: [2] 74 µM | [5] 58.7 µM | [8] 29.4 µM

CNC(C)Cc1ccc2c(c1)OCO2 (centres undefined)
inactive: [1] | [2] | [10] | [4] | [5] | [6]

CC(C)(c1ccc(O)c(-c2ccccc2)c1)c1ccc(O)c(-c2ccccc2)c1
active: [2] 54.5 µM | [4] 17.2 µM | [5] 54.5 µM | [8] 48.6 µM | [7] 17.4 µM
inactive: [1] | [9]

CCS(=O)(=O)c1cccnc1S(=O)(=O)NC(=O)Nc1nc(OC)cc(OC)n1
active: [4] 54.5 µM
inactive: [1] | [2] | [10] | [5] | [9] | [6] | [7]

Clc1ccc(C(c2ccccc2Cl)C(Cl)(Cl)Cl)cc1 (centres undefined)
active: [4] 6.9 µM and 1.6 µM | [8] 61.5 µM
inactive: [1] | [2] | [10] | [5] | [9]

CN(CCCC(O)c1cccnc1)N=O (centres undefined)
inactive: [1] | [2] | [3] | [5] | [6] | [7]
